An excerpt weighted towards active compounds, which were near 19% of everything screened.
KB-3-1 tox = kills parental KB-3-1 adenocarcinoma cells; KB-3-1 viability, CellTiter-Glo ATP luminescence, 72 h; Potency, µM (series often up to 46.1 µM), hits mostly cytotoxic; 400,000 compounds, 1.4% hits; also: nearly all actives have a fitted effect of over 60% in size
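Viability of parental KB-3-1 cells, measured by CellTiter-Glo luminescence, followed a 72 h incubation at 37 °C with pinned compounds in phenol-red-free DMEM containing 10% FBS.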
DT40 TDP1 CPT = DT40-hTDP1 cell growth loss with CPT | chicken DT40 Tdp1-/-;hTDP1 cells + 20 nM CPT, ATP luminescence, 48 h | 420,000 compounds, 12% hits | AID 686979 | Potency, µM (series often up to 46.2 µM), hits mostly inhibitors; also: nearly all actives have a fitted effect of over 55% in size
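Chicken DT40 Tdp1-/- cells stably complemented with human TDP1 were seeded at 400 cells/well in medium containing 20 nM camptothecin, exposed to pin-transferred compounds, and grown at 37 °C for at least 48 hr. Viability was read as ATP luminescence.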
HT1080-NT tox = kills 2HG-producing HT-1080-NT fibrosarcoma cells | 360,000 compounds, 1.6% hits | Potency, µM (doses to about 46.1 µM), usual class: cytotoxic | HT-1080-NT fibrosarcoma viability, CellTiter-Glo ATP luminescence, 48 h;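 also: NT is the 2HG producing partner of a matched IDH1 knockdown line; nearly all actives have a fitted effect of over 55% in size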
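Viability by CellTiter-Glo luminescence after 48 h compound exposure at 37C of HT-1080-NT cells (750/well, RPMI, 5% FBS). % activity scaled between DMSO wells and medium-only wells, then curve-fitted and categorized by curve class.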
KB-V1 cytotox = kills drug-selected multidrug resistant KB-V1 cells; KB-V1 MDR cells viability, CellTiter-Glo, 72 h; Potency, µM (highest dose often 46.1 µM), usual class: cytotoxic; 400,000 compounds, 3.4% hits; AID 1347076; also: nearly all actives have a fitted effect of over 60% in size
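Readout: CellTiter-Glo luminescence, 10 min after addition. Cells: KB-V1 MDR subline, 72 h at 37 degrees C with compound. Analysis: corrected, normalized data fitted to concentration-effect curves.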
DT40 TDP1 no CPT = qHTS for Inhibitors of human tyrosyl-DNA phosphodiesterase 1 (TDP1): qHTS in cells in absence of CPT; 420,000 compounds, 15% hits; DT40 Tdp1-/- hTDP1 cells, no CPT, ATP luminescence, 48 h; Potency, µM (highest dose often 46.2 µM), most hits filed as inhibitors; also: nearly all actives have a fitted effect of over 55% in size
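Readout: luminescence from CellTiter-Glo after 30 min in the dark at RT. Cells: DT40 Tdp1-/- with stable hTDP1, 400/well. Exposure: compounds alone, ≥48 hr, 37 °C.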
HT1080 IDH1KD tx = kills HT-1080 cells with IDH1 knockdown | HT-1080 IDH1 knockdown viability, ATP luminescence, 48 h | Potency, µM (titrated, usually from 46.1 µM), most hits filed as cytotoxic | 360,000 compounds, 2% hits
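CellTiter-Glo luminescence after 48 h compound exposure at 37 degrees C of IDH1-knockdown HT-1080 cells in 5% FBS RPMI. %Activity scaled between DMSO wells and cell-free media wells, with curves fitted and assigned curve classes.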
Hits are given with their value; . = inactive; ? = inconclusive; / = no result given. Calls follow the shape of the dose curve; as a rule, active = well fitted curve in the direction sought with a large enough effect; inconclusive = small, poorly fitted or top-dose-only effect, or another doubt; inactive = no such curve, though single readings can be large; an effect the other way counts as inactive or inconclusive.

SMILES	KB-3-1 tox	DT40 TDP1 CPT	HT1080-NT tox	KB-V1 cytotox	DT40 TDP1 no CPT	HT1080 IDH1KD tx
CCOC(=O)[C@]12CCCC=C1N(Cc1ccco1)C(=O)[C@H](CC(=O)NCC1CCCCC1)C2	.	?	.	.	?	.
Cc1cc(NC(=O)CSc2nnnn2-c2ccc(C)c(Cl)c2)no1	.	.	.	.	.	.
O=C(COc1ccc(Cl)cc1Cl)Nc1cccc(-c2ccc(N3CCOCC3)nn2)c1	.	18µM	.	.	?	.
O=P(C1=C(N2CCOCC2)/C(=C\c2ccccc2)CC1)(N1CCOCC1)N1CCOCC1	.	.	.	.	.	.
CCC(=O)Nc1cccc(-c2nc3ccc(C)cc3o2)c1	.	.	.	.	?	?
CC(C)Cn1c(SCC(=O)NCc2ccc(Cl)cc2)nnc1-c1cccc(S(=O)(=O)N2CCOCC2)c1	.	?	?	.	21µM	.
CCOC(=O)C1CCCN(C(=O)c2ccc(-c3ccc([N+](=O)[O-])cc3)o2)C1 (stereo not drawn)	.	12µM	.	?	12µM	.
Cc1cccc(N2CCN(C3C(=O)Nc4ccccc4-n4nnnc43)CC2)c1C (stereo not drawn)	?	11.6µM	?	?	7.31µM	10.3µM
CCOC(=O)C(=Cc1ccc(OCc2ccc([N+](=O)[O-])cc2)c(OC)c1)C(=O)OCC	?	13µM	21µM	21µM	15µM	?
O=C(NCCN1CCC(n2c(=O)[nH]c3ccccc32)CC1)c1ccc(Cl)c(Cl)c1	?	?	21µM	21µM	18µM	?
N=c1sccn1CC(=O)Nc1ccc(SC(F)F)cc1	.	.	.	.	.	.
COc1ccc(NC(=O)C2CCCN(c3nnc(C)c4c(C)n(-c5ccccc5)nc34)C2)cc1Cl (stereo not drawn)	.	10µM	/	.	16µM	/
NC(=S)NN=Cc1nccc2ccccc12	?	2.3µM	4.1µM	.	2.1µM	?
O=C(CSc1nnc(CNC(=O)c2cccc(C(F)(F)F)c2)o1)NC1CCCC1	.	.	.	.	.	.
CNC(=O)c1ccc(CN(C)C(=O)c2cccc(S(=O)(=O)N3CCc4ccccc4C3)c2)cc1	.	.	.	.	?	.
COc1ccc(NC(=O)Nc2ccc3c(c2)C(=O)N([C@H](C)CO)C[C@@H](C)[C@@H](CN(C)C(=O)C2CCCCC2)OCCCC[C@H](C)O3)cc1	.	?	.	.	23µM	.
O=C(COc1ccccc1C(=O)Nc1cccnc1)Nc1ccc(Br)cc1	.	?	/	.	?	/
Cc1cc(F)ccc1NC(=O)CN1C(=O)CCc2cc(S(=O)(=O)N3CCOCC3)ccc21	.	.	/	.	.	/
Cn1cc(CC(=O)NC2CCCCC2)c2ccccc21	.	.	.	.	.	.
Cc1ccn2c(=O)c(C(=O)NCCCN3CCCCC3C)c(O)nc2c1 (stereo not drawn)	.	.	.	.	.	.
CCOC(=O)N(C)c1c(CC)nc2c(OCc3ccccc3OC)cccn12	.	21µM	.	?	16µM	.

Screens as filed in PubChem BioAssay.
